Coupling enz = counter-screen for Giardia aldolase inhibitors: coupling enzyme system; activity change, negative = inhibition, % at 58.2 µM, hits read low; coupling enzyme system counterscreen, AmpLite Red fluorescence; 290,000 compounds, 0.67% hits; in the data active = activity change below about -30%
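Final compound at 57.5 uM, incubated 10 min at RT with coupling enzyme reagent (glyceraldehyde-3-phosphate), then 20 min with substrate and AmpLite Red detection. Fluorescence read at 525/598 nm; tests interference with the coupling assay, not aldolase inhibition.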
Tau fluor cs = counter-screen for tau fibril formation inhibitors; tau K18 P301L Alexa594 fluorescence, heparin fibrillization; AID 1463; 280,000 compounds, 0.93% hits; Potency, µM (titrated, usually from 57.7 µM), inactives show at the highest dose activity change, negative = decrease; note: potency is the fitted concentration of half-maximal effect; nearly all actives have a fitted effect of over 55% in size
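Human tau K18 P301L (15 uM unlabeled, 0.24 uM Alexa 594-labeled) in 100 mM sodium acetate pH 7 with 20 uM heparin, 6 hr at 37 C. ThT 30 uM added, 1 hr ambient; Alexa 594 FP and total fluorescence read at 555/632 nm.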
Sfp inh = Sfp phosphopantetheinyl transferase inhibition; Q9F4F7; Biochemical Sfp PPTase activity, qHTS; Potency, µM, without a hit: largest response in the series, negative = inhibition, hits mostly inhibitors; 310,000 compounds, 3.5% hits; AID 1490;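 note: the enzyme is Sfp with the accession as filed and its product quenches rhodamine fluorescence; potency is the fitted concentration of half-maximal effect; 0% = enzyme reaction without inhibitor and -100% = no enzyme wells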
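Fluorescence-quenching assay: 15 nM Sfp-PPTase preincubated 15 min at room temperature with compound, then 5 uM rhodamine-CoA and 12.5 uM BHQ-2-labelled YbbR peptide added. Fluorescence (ex 525/em 598 nm) read at start and after 30 min; difference gives rate.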
KDM4E inh = inhibitors of human JMJD2E histone demethylase | B2RXH2 | JMJD2E catalytic domain, FDH-coupled NADH fluorescence (FDH is formaldehyde dehydrogenase) | Potency, µM (series often up to 57.1 µM), inactives show at the top dose activity change, negative = inhibition, hits mostly inhibitors | 230,000 compounds, 1.6% hits | AID 2147; active = well fitted inhibition curve with a large enough effect, not every such curve was filed as active; inconclusive = small, poorly fitted or top-dose-only effect, or another doubt; inactive = no such curve, though single readings can be large or run the other way;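 note: potency is the fitted concentration of half-maximal effect; 0% = wells with enzyme and -100% = buffer wells without enzyme; nearly all actives have a fitted effect of over 50% in size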
Target sequence (B2RXH2 1-337 limits assumed): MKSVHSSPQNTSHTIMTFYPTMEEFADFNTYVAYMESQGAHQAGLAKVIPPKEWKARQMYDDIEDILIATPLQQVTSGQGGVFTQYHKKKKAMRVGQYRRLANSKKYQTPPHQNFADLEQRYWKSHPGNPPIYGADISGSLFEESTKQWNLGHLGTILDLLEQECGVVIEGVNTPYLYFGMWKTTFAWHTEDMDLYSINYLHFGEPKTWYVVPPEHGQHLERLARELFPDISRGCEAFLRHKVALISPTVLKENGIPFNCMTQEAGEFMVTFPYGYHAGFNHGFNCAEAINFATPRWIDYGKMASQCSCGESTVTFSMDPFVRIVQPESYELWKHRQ
Tau ThT inhib = tau fibrillization inhibition (ThT binding); P10636; recombinant tau K18 P301L (four-repeat tau fragment), heparin-induced fibrillization, ThT fluorescence; Potency, µM (titrated, usually from 57.4 µM), for the others: at the highest dose activity, negative = inhibition, most hits filed as inhibitors; 270,000 compounds, 2.1% hits; AID 1460; note: potency is the fitted concentration of half-maximal effect; nearly all actives have a fitted effect of over 55% in size
Target sequence (P10636 561-689 P618L limits assumed): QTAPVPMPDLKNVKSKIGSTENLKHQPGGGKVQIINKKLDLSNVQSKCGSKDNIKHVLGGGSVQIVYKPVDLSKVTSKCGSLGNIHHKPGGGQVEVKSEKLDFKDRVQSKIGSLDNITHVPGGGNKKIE
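Recombinant human tau K18 fragment […] carrying P301L, 15 uM unlabeled plus 0.24 uM Alexa 594-labeled, was fibrillized with 20 uM heparin in 100 mM sodium acetate pH 7 for 6 hr at 37 C; 30 uM ThT fluorescence read after 1 hr.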
Tau FP inhib = inhibitors of human tau fibril formation; Potency, µM (series often up to 57.7 µM), without a hit: top-dose activity, negative = inhibition, usual class: inhibitors; 280,000 compounds, 0.39% hits; K18 P301L tau heparin fibrillization, Alexa594 FP, 6 h; P10636; note: potency is the fitted concentration of half-maximal effect; nearly all actives have a fitted effect of over 55% in size
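Human tau K18 […] P301L fragment, 15 uM unlabeled plus 0.24 uM Alexa 594-labeled tau (final), with compound and 20 uM heparin in 100 mM sodium acetate pH 7; 6 hr at 37 C, then Alexa 594 FP read.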
* = called active by the depositor; ? = inconclusive; . = no result given; ! = not active in a repeat; [ ] = another dose, or the depositor's remark. Compounds with a hit are over-represented: about 5.3% of the library has one in this group of screens. Unless noted, calls come from the whole dose curve; as a rule, active = well fitted curve in the direction sought with a large enough effect; inconclusive = small, poorly fitted or top-dose-only effect, or another doubt; inactive = no such curve, though single readings can be large; an effect the other way counts as inactive or inconclusive. Unless noted, % is set by controls: 0 for no effect and ±100 for the full control effect.

SMILES	Coupling enz	Tau fluor cs	Sfp inh	KDM4E inh	Tau ThT inhib	Tau FP inhib
O=C(CCCc1ccccc1)N1CCN(c2ccc([N+](=O)[O-])cc2)CC1	1.2	-20.0%	1.9%	-1.0%	2.24µM*	-4.5%
Cc1nc2cnc(N3CCN(C)CC3)nc2n(-c2ccccc2)c1=O	7.3	.	19.9%	.	.	.
COc1cc(/C=C/C(=O)N2CCCCC2=O)cc(OC)c1OC	3.9	-15.2%	-12.1%	-8.2%	11.2µM*	?
COc1ccccc1/C=C1\SC(=S)N(CCC(=O)Nc2ccc(C(=O)O)c(O)c2)C1=O	13.8	.	-10.4%	.	.	.
c1ccc(CNc2nc(-c3cccnc3)nc3ccccc23)cc1	-0.3	.	-8.0%	.	.	.
COc1ccccc1Nc1nc(-c2sc(NC(=O)c3ccc([N+](=O)[O-])cc3)nc2C)cs1	0.0	10µM*[quencher]	-8.8%	7.2%	3.55µM*	?
O=[N+]([O-])c1ccc(/C=C/C2=NN(c3ccccc3)C(c3ccco3)C2)o1 (centres undefined)	-1.5	?	-6.5%	3.1%	7.94µM*	1.3%
COc1ccc2c(c1)C(=O)/C(=C/C=C/c1ccccc1)CC2	-3.0	10.5%	-13.3%	6.4%	17.8%	5.6%
Cn1c2ccccc2c(=O)c2c(=O)n(-c3ccc(F)cc3)c(-c3cccs3)nc21	-0.5	-6.9%	-4.1%	?	?	6.8%
O=[N+]([O-])c1cccc(/C=N/n2cnnc2)c1O	-0.2	-4.7%	-17.6%	7.6%	15.8µM*	-12.4%
COC(=O)CNC(c1ccccc1)c1cc(Br)ccc1NC(=O)CCN1CCOCC1 (centres undefined)	-0.5	7.1%	31.6µM*	2.3%	7.9%	4.6%
CCN(CC)CCNC(=O)c1ccc(NC(=O)c2cccc(S(=O)(=O)Nc3ccc(C)cc3)c2)cc1	-0.3	?	39.8µM*	0.0%	0.6%	?
CCCCCCCCCCCCCCC[C@@H](O)[C@H](CO)NC(=O)CCCCCCC	1.0	-1.3%	29.2%	6.6%	-4.6%	-3.2%
COc1cccc(/C=N/NC(=O)C(C)n2nc(C)c([N+](=O)[O-])c2C)c1O (centres undefined)	0.9	1.7%	16.0%	14.1µM*	-11.3%	10.9%
Cc1cc(C)cc(NC(=S)Nc2cccc3cnccc23)c1	-36.1*	?	25.1µM*	20µM*	?	?
O=C(Nc1cccn(Cc2cccc(F)c2)c1=O)NC1CCCCC1	-21.3	-8.8%	-5.2%	-17.2%	-7.5%	-0.5%
Cc1cc(N)ccc1N1CCCC1	-23.0	?	14.1µM*	-28.4%	7.08µM*	12.6µM*
CC(C)C1Cc2c(C#N)c(N)sc(=S)c2CO1 (centres undefined)	-25.8	?	28.2µM*	-0.8%	20µM*	8.0%
CCOc1ccc(-c2nnc(SCC(=O)NC3CCCCC3)nc2-c2ccc(OCC)c(OC)c2)cc1OC	.	7.4%	.	.	7.1%	-8.1%
COc1ccc(/C=C/C(=O)NC(=S)Nc2cc([N+](=O)[O-])ccc2O)cc1OC	3.4	-13.9%	-6.2%	-10.6%	1.58µM*	?
COc1cc(/C=N/NC(=O)c2ccc(COc3ccccc3Cl)o2)cc(Br)c1O	-0.4	-13.4%	-6.4%	-12.1%	?	-14.7%
CCOC(=O)C1=C(CSc2nc(-c3ccncc3)ccc2C#N)OC(N)=C(C#N)C1c1cccnc1 (centres undefined)	1.5	3.7%	79.4µM*	-18.1%	0.6%	4.1%
COc1ccc(CCNC(=O)c2ccc3c(c2)N(Cc2ccc(Cl)cc2)C(=O)c2ccccc2S3)cc1OC	.	-29.6%	.	.	-7.6%	-1.6%
CCOC(=O)C1=C([Si](C)(C)C)c2ccccc2N(S(=O)(=O)C(F)(F)F)C1C(=O)OCC (centres undefined)	-4.5	-13.4%	-10.5%	.	?	4.6%
COc1ccc(Nc2nc3ccccc3s2)cc1	-5.3	14.1%	5.4%	-20.2%	12.6%	4.1%
SMILES	Coupling enz	Tau fluor cs	Sfp inh	KDM4E inh	Tau ThT inhib	Tau FP inhib
COc1ccc(C(=O)C2C3C4COC(O4)C(=O)C3C3C=Cc4ccccc4N32)c(OC)c1 (centres undefined)	-17.4	20µM*[fluorescent]	79.4µM*	?	20µM*	11.2µM*
CC1Cc2ccccc2N1CC(=O)Nc1ccc(N2CCOCC2)cc1 (centres undefined)	2.0	-14.4%	4.8%	-1.7%	-10.1%	13.8%
O=C(CCNc1ccc(Cc2ccncc2)cc1)c1ccc([N+](=O)[O-])cc1	0.6	7.94µM*[quencher]	-14.1%	-37.7%	10µM*	-2.6%
O=C(NCCc1ccccc1)c1cc(-c2ccccc2)nc2n[nH]c(-c3ccccc3)c12	.	-16.1%	.	.	7.8%	?
CSc1ccc(-c2nc3cccc(C)n3c2Nc2ccc(Cl)cc2)cc1	.	?	.	.	-10.0%	10.3%
CCCCCC(=O)N=Nc1c(O)[nH]c2ccc([N+](=O)[O-])cc12	1.0	-16.6%	5.6%	8.7%	-11.4%	3.4%
O=C(NC1CCCC1)c1c[nH]c2ccc(F)cc2c1=O	-1.5	-10.2%	2.4%	-4.5%	-8.6%	4.6%
COc1cccc(-c2csc(N3CCN(C(=S)Nc4ccc(Cl)cc4)CC3)n2)c1	1.2	?	44.7µM*	-5.5%	-10.2%	-3.8%
CCCCCCC(=O)N(O)C1CC(=O)N(Cc2ccccc2)C1=O (centres undefined)	-0.7	-13.6%	50.1µM*	?	?	-4.2%
CC(C)Cn1c(N)c(S(=O)(=O)c2cccs2)c2nc3ccccc3nc21	-31.2*	-28.7%	-4.8%	?	-28.7%	-11.4%
Cc1[nH]c(-c2ccc3c(c2)OCO3)nc1C(=O)O	0.2	-7.5%	56.2µM*	?	-10.6%	8.2%
O=C(N=Nc1c(O)[nH]c2ccc([N+](=O)[O-])cc12)c1ccccc1Cl	-0.3	-24.9%	?	6.1%	?	11.9%
O=C(CCC(=O)N1CCN(c2ccc(O)cc2)CC1)c1cccs1	-10.3	-8.4%	25.1µM*	?	?	0.7%
COCCn1c(=NC(=O)c2ccc(S(=O)(=O)N3CCc4ccccc4C3)cc2)sc2cc(S(N)(=O)=O)ccc21	-0.2	-20.6%	-1.2%	3.98µM*	3.6%	?
Cc1cc(C(=O)COC(=O)c2ccc(N)c([N+](=O)[O-])c2)c(C)n1Cc1ccc2c(c1)OCO2	-1.2	4.47µM*[quencher]	10.6%	0.3%	?	?
Nc1ncnc2c1ncn2[C@@H]1O[C@H](COP(=O)(O)OP(=O)(O)O)[C@@H](O)[C@H]1O	2.1	-0.6%	50.1µM*!	-1.9%	4.3%	-2.2%
Cc1cccc(CNc2cc(-c3ccoc3)ncn2)c1	-0.7	-28.8%	14.1µM*	?	17.8µM*	?

Screening results (PubChem BioAssay)
